Test results as given in publication PMC12820563, “FoxP3 forms a head-to-head dimer in vivo and stabilizes its multimerization on adjacent microsatellites”.
Over roughly 16,000 sequences, “rpm ratio (pull-down/input)” has its median near 0.5; the highest 2% begin near 5.5. Many of the other results were omitted from the sample, so the highest values are more common in it than they were.

What follows are sequences tested against T1, MBP-FoxP3dN (Mus musculus, UniProt Q99JB6 188-423) (assay: PD-seq (MBP pull-down with sequencing); 20 mM Tris-HCl pH 7.5, 100 mM NaCl, 1.5 mM MgCl2, 0.4 uM protein, 0.1 uM dsDNA library, 30 min, room temperature, amylose pull-down; high values mean tight binding). Conditions: protein: recombinant; tags: His6-MBP; chain copies: 2; dsDNA, one strand shown.
T1 sequence: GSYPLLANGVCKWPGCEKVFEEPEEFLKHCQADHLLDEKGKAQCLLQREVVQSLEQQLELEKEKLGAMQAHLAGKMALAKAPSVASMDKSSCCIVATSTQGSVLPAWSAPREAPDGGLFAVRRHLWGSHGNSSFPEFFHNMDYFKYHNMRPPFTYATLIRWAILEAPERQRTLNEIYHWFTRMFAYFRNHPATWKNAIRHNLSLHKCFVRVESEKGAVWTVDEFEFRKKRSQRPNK
Summary of the method: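 A fragment of mouse FoxP3 or FoxP1 without its N-terminus, carrying a His6-MBP tag and produced in E. coli, was combined at 0.4 µM with a 0.1 µM degenerate double-stranded DNA library filled in with Klenow. The mixture sat for 30 min at room temperature in Tris pH 7.5 buffer containing NaCl and MgCl2. Protein–DNA complexes were captured on amylose resin, washed three times, and the DNA was freed with proteinase K, barcoded by PCR and sequenced on Illumina. Binding is expressed as reads-per-million enrichment of pull-down over input, with replicates pooled.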

For “GATGATTGTTCTCCCAGCTGATGAATTATGTTGGTCGAGTAAACAAATTTTCCTAATCTTTCTGTTCAAGCGCCATCTAC”, which binding signal is on record?
Its binding signal is 6.57 RPM ratio (pull-down/input).

With “GATGATTGTTCTCCCAGCTGATGAATTATGTTGATCGAGTAAACAAATTTTCCTAATCTTTCTGTTCAAGCGCCATCTAC” as the sequence, how does the binding signal read?
Its binding signal is 7.26 RPM ratio (pull-down/input).

Which binding signal does the source give for “GATGATTGTTCTCCCAGCTGATGAATTATGTGTTTCGAGTAAACAAATTTTCCTAATCTTTCTGTTCAAGCGCCATCTAC” here?
Its binding signal is 4.42 RPM ratio (pull-down/input).

How did the binding signal turn out when “GATGATTGTTCTCCCAGCTGATGAATTATCTTGGTCGAGTAAACAAATTTTCCTAATCTTTCTGTTCAAGCGCCATCTAC” was run?
The binding signal was 0.323 RPM ratio (pull-down/input).

For “GATGATTGTTCTCCCAGCTGATGAATTATGTTGTTCGAGTAAACAAATTTTCCTAATCTTTCTGTTCAAGCGCCATCTAC”, which binding signal is on record?
Its binding signal is 7.62 RPM ratio (pull-down/input).

“GATGATTGTTCTCCCAGCTGATGAATTATGTCTTTCGAGTAAACAAATTTTCCTAATCTTTCTGTTCAAGCGCCATCTAC” was tested. Which binding signal did it give?
Its binding signal is 1.78 RPM ratio (pull-down/input).

With “GATGATTGTTCTCCCAGCTGATGAATTATGTTCATCGAGTAAACAAATTTTCCTAATCTTTCTGTTCAAGCGCCATCTAC” as the sequence, how does the binding signal read?
Its binding signal is 1.09 RPM ratio (pull-down/input).

How did the binding signal turn out when “GATGATTGTTCTCCCAGCTGATGAATTATGATGATCGAGTAAACAAATTTTCCTAATCTTTCTGTTCAAGCGCCATCTAC” was run?
Its binding signal is 1.63 RPM ratio (pull-down/input).

For “GATGATTGTTCTCCCAGCTGATGAATTCACCTTATCGAGTAAACAAATTTTCCTAATCTTTCTGTTCAAGCGCCATCTAC”, which binding signal is on record?
The binding signal was 0.363 RPM ratio (pull-down/input).

Which binding signal does the source give for “GATGATTGTTCTCCCAGCTGATGAATTCGCGGAGTCGAGTAAACAAATTTTCCTAATCTTTCTGTTCAAGCGCCATCTAC” here?
The binding signal was 0.23 RPM ratio (pull-down/input).

How did the binding signal turn out when “GATGATTGTTCTCCCAGCTGATGAATTTTGTTAGTCGAGTAAACAAATTTTCCTAATCTTTCTGTTCAAGCGCCATCTAC” was run?
Its binding signal is 6.69 RPM ratio (pull-down/input).

For “GATGATTGTTCTCCCAGCTGATGAATTTTTGCATTCGAGTAAACAAATTTTCCTAATCTTTCTGTTCAAGCGCCATCTAC”, which binding signal is on record?
Its binding signal is 6.58 RPM ratio (pull-down/input).

How did the binding signal turn out when “GATGATTGTTCTCCCAGCTGATGAATTTCAACGGTCGAGTAAACAAATTTTCCTAATCTTTCTGTTCAAGCGCCATCTAC” was run?
The binding signal was 0.241 RPM ratio (pull-down/input).

Which binding signal does the source give for “GATGATTGTTCTCCCAGCTGATGAATTCATACTATCGAGTAAACAAATTTTCCTAATCTTTCTGTTCAAGCGCCATCTAC” here?
The binding signal was 0.534 RPM ratio (pull-down/input).

For “GATGATTGTTCTCCCAGCTGATGAATTTAAGGATTCGAGTAAACAAATTTTCCTAATCTTTCTGTTCAAGCGCCATCTAC”, which binding signal is on record?
The binding signal was 0.302 RPM ratio (pull-down/input).

How did the binding signal turn out when “GATGATTGTTCTCCCAGCTGATGAATTGTGTAAATCGAGTAAACAAATTTTCCTAATCTTTCTGTTCAAGCGCCATCTAC” was run?
Its binding signal is 0.96 RPM ratio (pull-down/input).

With “GATGATTGTTCTCCCAGCTGATGAATTGCGGTCATCGAGTAAACAAATTTTCCTAATCTTTCTGTTCAAGCGCCATCTAC” as the sequence, how does the binding signal read?
The binding signal was 1.01 RPM ratio (pull-down/input).

How did the binding signal turn out when “GATGATTGTTCTCCCAGCTGATGAATTTTGACCATCGAGTAAACAAATTTTCCTAATCTTTCTGTTCAAGCGCCATCTAC” was run?
The binding signal was 0.551 RPM ratio (pull-down/input).

How did the binding signal turn out when “GATGATTGTTCTCCCAGCTGATGAATTTATTTTTTCGAGTAAACAAATTTTCCTAATCTTTCTGTTCAAGCGCCATCTAC” was run?
Its binding signal is 4.63 RPM ratio (pull-down/input).

Which binding signal does the source give for “GATGATTGTTCTCCCAGCTGATGAATTGCCCGAGTCGAGTAAACAAATTTTCCTAATCTTTCTGTTCAAGCGCCATCTAC” here?
The binding signal was 0.303 RPM ratio (pull-down/input).

For “GATGATTGTTCTCCCAGCTGATGAATTGGGTTAGTCGAGTAAACAAATTTTCCTAATCTTTCTGTTCAAGCGCCATCTAC”, which binding signal is on record?
Its binding signal is 0.756 RPM ratio (pull-down/input).

Which binding signal does the source give for “GATGATTGTTCTCCCAGCTGATGAATTCGTCCGTTCGAGTAAACAAATTTTCCTAATCTTTCTGTTCAAGCGCCATCTAC” here?
The binding signal was 0.459 RPM ratio (pull-down/input).

“GATGATTGTTCTCCCAGCTGATGAATTTGTCACTTCGAGTAAACAAATTTTCCTAATCTTTCTGTTCAAGCGCCATCTAC” was tested. Which binding signal did it give?
Its binding signal is 5.39 RPM ratio (pull-down/input).

“GATGATTGTTCTCCCAGCTGATGAATTTGATTGATCGAGTAAACAAATTTTCCTAATCTTTCTGTTCAAGCGCCATCTAC” was tested. Which binding signal did it give?
The binding signal was 2.23 RPM ratio (pull-down/input).

For “GATGATTGTTCTCCCAGCTGATGAATTGCAACAATCGAGTAAACAAATTTTCCTAATCTTTCTGTTCAAGCGCCATCTAC”, which binding signal is on record?
Its binding signal is 7.74 RPM ratio (pull-down/input).

For “GATGATTGTTCTCCCAGCTGATGAATTATCCCGGTCGAGTAAACAAATTTTCCTAATCTTTCTGTTCAAGCGCCATCTAC”, which binding signal is on record?
Its binding signal is 0.208 RPM ratio (pull-down/input).

How did the binding signal turn out when “GATGATTGTTCTCCCAGCTGATGAATTGTGGAAGTCGAGTAAACAAATTTTCCTAATCTTTCTGTTCAAGCGCCATCTAC” was run?
Its binding signal is 0.274 RPM ratio (pull-down/input).

Which binding signal does the source give for “GATGATTGTTCTCCCAGCTGATGAATTTTTCAGTTCGAGTAAACAAATTTTCCTAATCTTTCTGTTCAAGCGCCATCTAC” here?
The binding signal was 0.248 RPM ratio (pull-down/input).

For “GATGATTGTTCTCCCAGCTGATGAATTGAATGTGTCGAGTAAACAAATTTTCCTAATCTTTCTGTTCAAGCGCCATCTAC”, which binding signal is on record?
Its binding signal is 1.26 RPM ratio (pull-down/input).

How did the binding signal turn out when “GATGATTGTTCTCCCAGCTGATGAATTCATGATGTCGAGTAAACAAATTTTCCTAATCTTTCTGTTCAAGCGCCATCTAC” was run?
Its binding signal is 0.987 RPM ratio (pull-down/input).

“GATGATTGTTCTCCCAGCTGATGAATTGCTGATGTCGAGTAAACAAATTTTCCTAATCTTTCTGTTCAAGCGCCATCTAC” was tested. Which binding signal did it give?
The binding signal was 0.843 RPM ratio (pull-down/input).

“GATGATTGTTCTCCCAGCTGATGAATTTTATACATCGAGTAAACAAATTTTCCTAATCTTTCTGTTCAAGCGCCATCTAC” was tested. Which binding signal did it give?
The binding signal was 0.598 RPM ratio (pull-down/input).

Which binding signal does the source give for “GATGATTGTTCTCCCAGCTGATGAATTTACCTCCTCGAGTAAACAAATTTTCCTAATCTTTCTGTTCAAGCGCCATCTAC” here?
The binding signal was 0.573 RPM ratio (pull-down/input).
